Compound activity from PubChem.
Only some compounds are listed: those with a hit (about 0.71% of all), similar ones and a draw of the others.
H9c2 TAG inh – reduces triacylglycerol accumulation in H9c2 cells | AID 651582 | inhibition, % at 12.5 µM | 230,000 compounds, 0.66% hits | Nile Red lipid (TAG) fluorescence; cells loaded with 200 µM oleic acid;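 active = pattern-corrected inhibition of lipid staining of at least 50% with the nuclear-stain viability signal not falling by more than 50%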;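 note: 0% = DMSO wells and 100% = triacsin C control wells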
hiPSC survival – increases survival of single human iPS cells | hiPSC single-cell survival, ATPlite luminescence; 100% = ROCK inhibitor wells, 0% = DMSO | survival enhancement, % at 20 µM | 360,000 compounds, 0.044% hits; in the data active = survival enhancement above about 18%;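 note: cells exposed to compounds for 16 hours before the ATP read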
MIN6 prolif-1 – inducers of beta-cell replication in MIN6 cells; 330,000 compounds, 0.29% hits; MIN6 cells proliferation, ATPlite luminescence, 48 h; cells starved in 0.2% serum; 100% = growth in 10% serum; proliferation, % at 10 µM;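 active = compounds whose signal lies at least 3.5 SD above the mean of all wells on their plate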;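 note: 0% = DMSO-treated cells in low-serum medium and 100% = 10% serum control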
MIN6 prolif-2 – MIN6 beta-cell replication induction, confirmed; shares compounds with MIN6 prolif-1; MIN6 beta-cell proliferation, ATPlite luminescence, 48 h; cells kept in 0.2% serum; scaled between 0.2% and 10% serum; proliferation increase, % at 50 µM; 920 tested, under 10 active; AID 463095;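 active = proliferation increase above 40% at any of the four tested concentrations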
* marks the source's active call; other numbers are inactive results; . = not tested or not shown.

SMILES | H9c2 TAG inh | hiPSC survival | MIN6 prolif-1 | MIN6 prolif-2
Cc1cccc(C)c1N1CCN(C(c2cc3ccccc3o2)c2nnnn2C(C)(C)C)CC1 (stereo unspecified) | . | 0 | . | .
N#Cc1ccc(C(=O)N2CCCCC2c2cc(C(=O)Nc3ccccc3Cl)no2)cc1 (stereo unspecified) | -19 | -2 | . | .
CC(=O)C(=Cc1ccc(C(=O)O)cc1)C(C)=O | -4 | -1 | -4 | .
Nc1nc(Cl)nc(N(c2ccccc2)c2ccccc2)n1 | -6 | -1 | 2 | .
COC(=O)c1ccc(N2CCN(C)CC2)c(NC(=O)COc2ccc(C)cc2)c1 | -18 | -1 | 11* | -4
Cc1ccc(NC(=O)CCNS(=O)(=O)c2cccc3nsnc23)cc1 | . | -1 | 0 | .
O=C(Nc1ccc2c3c(cccc13)CC2)c1ccccc1 | 4 | 12 | . | .
Cc1ccc(-c2nc3cc(C)c(Br)c(C)n3c2CC(C)(C)C)cc1 | . | -2 | . | .
CCCCNC(=O)c1onc(CSc2ccncc2)c1C(=O)NCCCC | -4 | 3 | 6 | .
NC(CCc1ccccc1)c1csc(NC(=O)Nc2cccc(C(F)(F)F)c2)n1 (stereo unspecified) | 131 | -5 | . | .
COc1cc2ccc(C(=O)O)cc2cc1OC | 3 | 1 | . | .
CCCCn1nnnc1C(c1cc2ccccc2o1)N1CCN(c2ccncc2)CC1 (stereo unspecified) | . | 0 | . | .
CCCCNC(=S)NNC(=O)c1csc(C)c1CC | . | -1 | 0.0* | -2
CCCc1c2ccccc2nc2ccccc12 | . | -1 | 7.2* | -6
N#Cc1ccc(C(=O)Nn2cnnc2)cc1 | . | 1 | 8.2* | -1
NS(=O)(=O)c1ccc(NC(=O)CCC(=O)c2cccs2)cc1 | . | 0 | -2 | .
CCCNc1nc(-c2ccccc2)c(C(=O)OCC)cc1C#N | 45 | 2 | -4 | .
Cc1cc(C)nc(-n2nc(C)cc2NC(=O)CN2CCC(C)CC2)n1 | . | 3 | 4.9* | -6
COc1ccc([C@H]2CC(=O)C[C@@H](CCn3cc(CCc4ccccc4)nn3)O2)cc1 | . | 1 | . | .
C=CCC1CCCCC1=C(C#N)c1ccccc1 (stereo unspecified) | 9 | -2 | . | .
O=C(Nc1nc(OCC(F)(F)F)cnc1/C=C\c1ccccc1)c1ccccc1 | 4 | 1 | . | .
Cc1cccc(S(=O)(=O)Nc2nc3ccccc3nc2Nc2cccc(C(=O)O)c2)c1 | . | 0 | 6.6* | -5
COc1ccc(CN2CCCCC2c2cccnc2)c(OC)c1C (stereo unspecified) | . | -2 | 6.7* | -1
CC(C)(C)c1nnc(NC(=O)Nc2ccc(Cl)cc2)s1 | 13 | 1 | -3 | .
CCc1ccc(NC(=O)CSC2=C(C#N)C(c3ccco3)C3=C(CCCC3=O)N2)cc1 (stereo unspecified) | 14 | 3 | 0 | .
SMILES | H9c2 TAG inh | hiPSC survival | MIN6 prolif-1 | MIN6 prolif-2
c1ccc(Cn2nnnc2CN2CCCC2)cc1 | . | 2 | 4.8* | 2
CC(C)(C)c1ccc(C(=O)NNc2cc(N3CCOCC3)nc(N3CCOCC3)n2)cc1 | 38 | 1 | 1 | .
CC1CCN(CCCNC(=O)c2ccc(CS(=O)(=O)Cc3ccccc3F)o2)CC1 | 4 | 2 | . | .
C[C@]12c3[nH]c4ccccc4c3CCN1C(=O)C(CC(=O)NCC13CC4CC(CC(C4)C1)C3)C[C@@H]2C(=O)N1CCOCC1 (stereo partly specified) | 13 | 0 | -5 | .
C[C@H](c1ccccc1)N1C[C@H](COCc2ccccc2)Oc2cc(N3CC[C@@H](O)C3)ccc2S1(=O)=O | . | 2 | . | .
O=C(O)c1cc(-c2ccccc2Cl)n(-c2ccc(F)cc2)n1 | . | 0 | 8.0* | -2
COc1ccc(C(C(=O)NC(C)(C)C)N(CCO)C(=O)CCC(=O)Nc2cc(C)on2)cc1 (stereo unspecified) | . | 0 | 0 | .
CC(=O)Nc1ccc(C(=O)N2CCCC(c3cc(C(=O)NCc4ccc(F)cc4)no3)C2)cc1 (stereo unspecified) | -5 | -2 | . | .
COC(=O)C[C@@H]1C[C@H]2c3cc(NS(C)(=O)=O)ccc3O[C@H]2[C@H](CO)O1 | 8 | 1 | . | .
Cn1nc(OCC(=O)O)cc1C(F)(F)F | 6 | 0 | 6.3* | 7
COc1ccc(-n2c(C)cc(C(=O)CN3C(=O)c4ccccc4C3=O)c2C)cc1 | . | 2 | 1 | .
O=C(COC(=O)c1ccc(F)cc1F)Nc1ccc2c(c1)OCO2 | 7 | 5 | . | .
CC(NC(=O)CN1C(=O)NC2(CCCCCCC2)C1=O)c1ccccc1 (stereo unspecified) | 5 | -2 | 9.5* | 0
CCNc1nc(-c2sc(NC(=O)C(C)(C)C)nc2C)c(-n2cc(-c3ccccc3)nn2)s1 | . | 0 | . | .
CCn1cc([N+](=O)[O-])c(C(=O)N2N=C(c3ccc(Cl)c(Cl)c3)CC2c2ccccc2O)n1 (stereo unspecified) | 32 | 1 | -6 | .
CS(=O)(=O)NCCNc1cc(Cl)ccc1[N+](=O)[O-] | -8 | 0 | -2 | .
Cc1cc(C(=O)OCC(=O)NCCN2C(=O)CSC2=O)ccc1[N+](=O)[O-] | 0 | -2 | 9.7* | 3
Cc1ccc(Nc2nc(NCC3CCCO3)nc(N)c2[N+](=O)[O-])cc1C (stereo unspecified) | . | -2 | 0.0* | 0
O=C(Cc1ccc(-c2ccccc2)cc1)Nc1ccccc1 | . | 2 | 6.0* | -1
Cc1nc(-c2ccccc2)cc(=O)[nH]1 | -11 | 0 | 0 | .
O=C(Nc1cccc2c1C(=O)NC2=O)c1ccccc1[N+](=O)[O-] | 8 | 3 | -2 | .
COc1cc(NC(=O)c2ccccc2F)c(OC)cc1NC(=O)CN1CCCCC1 | . | 1 | 9.3* | -6
CC(C)NC(=O)c1cc(C2CCCCN2C(=O)c2cc(C(C)(C)C)nn2C)on1 (stereo unspecified) | -5 | 4 | . | .
Cn1cc(CN2CCC(C(=O)NC(c3ccc(-c4ccccc4)cc3)c3cnccn3)CC2)c2ccccc21 (stereo unspecified) | 24 | -2 | . | .
O=C(CN1C(=O)NC2(CCCC2)C1=O)NC(c1ccccc1)c1ccccc1 | 14 | 1 | -6 | .
SMILES | H9c2 TAG inh | hiPSC survival | MIN6 prolif-1 | MIN6 prolif-2
O=C(NCCOc1nc(N2CCCCC2)nc(N2CCOCC2)n1)Nc1ccccc1 | . | 0 | 0 | .
CCCCNC(=O)Nc1nnc(C(C)(C)C)s1 | 4 | 0 | 5.1* | 1
CCN(C(=O)CN1C(=S)NC(C)(C)CC1C)c1ccc(C)c(C)c1 (stereo unspecified) | -31 | 0 | 9.3* | -2
Cc1ccc(OC2CCN(C(=O)[C@H]3O[C@@H](n4ccc(N)nc4=O)[C@H](O)[C@@H]3O)CC2)cc1 | . | 7 | . | .
Cn1c(=N)n(CC(=O)O)c2ccccc21 | 0 | -3 | 5.8* | 0
O=C(NCc1cccnc1)C1Cc2c(-c3ccc(Cl)cc3)ccnc2O1 (stereo unspecified) | 0 | 0 | . | .
Cc1cc(NCc2ccccn2)n2nc(C)c(-c3ccccc3)c2n1 | 44 | 1 | -4 | .
CC(=O)CC1c2ccccc2C=C(c2ccsc2)N1c1ccc(-c2cccs2)cc1 (stereo unspecified) | . | -1 | . | .
Cc1ccc2nc(NC(=O)c3ccccc3F)sc2c1 | 2 | -1 | -3 | .
